From PubChem BioAssay
Compounds with a hit are over-represented: about 19% of the library has one in this group of screens.
SW480 rereplic – inducers of DNA re-replication in SW480 colon cancer cells. SW480 DNA re-replication, Hoechst DNA content imaging, 48 h. hit rate 1.8% among 340,000. Potency, µM (highest dose often 46.1 µM), for the others: at the top dose re-replication activation, usual class: activators; note: potency is the fitted concentration of half-maximal effect; % of control where 0% means no effect; nearly all actives have a fitted effect of over 55% in size
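Readout is total intensity of Hoechst-stained nuclei, excited at 405 nm and collected at 500-530 nm. Compound treatment lasted 48 hr at 37 C in 5% CO2 before staining.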
IL1B secr inh – inhibitors of inflammasome signaling (IL-1 beta secretion); THP-1 LPS/ATP IL-1B secretion, AlphaLISA, 16 h; active compounds read low; activity change, % at 57.5 µM; hit rate 4.7% among 360,000; in the data active = activity change below about -50%; inconclusive = mostly about -30% to -49%; note: % is set by controls: 0 for no effect and ±100 for the full control effect
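Secreted IL-1B measured by AlphaLISA bead assay after 16 h compound exposure of THP-1 cells; compounds (final up to 57.5 uM) added 1 h before LPS (250 ng/mL) and ATP (1.25 mM) stimulation; lower signal means less secretion.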
Chronic BCR inh – blocks chronic active B-cell receptor signaling; ABC-DLBCL IkBa-CBG/CBR reporter, luminescence ratio, 4 h; Potency, µM (highest dose often 46.1 µM), for inactives: at the highest dose activity change, negative = inhibition, usual class: inhibitors; hit rate 0.05% among 340,000; AID 493014; active = well fitted inhibition curve with a large enough effect in the signal ratio, with a control signal flat, not every such curve was filed as active; inconclusive = small, poorly fitted or top-dose-only effect, or effect the other way, or a change in a side signal; the % refers to the signal ratio;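 note: potency is the fitted concentration of half-maximal effect; plate controls were basal doxycycline-induced cells for no effect and cells given 10 µM MG132 for full effect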
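TMD8 ABC-DLBCL cells carrying doxycycline-inducible green luciferase fused to IkappaBalpha plus unfused red luciferase were exposed to compounds (up to 46 uM) for 4 hrs at 37C. Activity came from the overlap-corrected green/red luminescence ratio.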
TDP1 cell CPT – DT40-hTDP1 cell growth loss with CPT. Potency, µM (doses to about 46.2 µM), for inactives: at the highest dose activity change, negative = growth inhibition, hits mostly inhibitors. AID 686979. chicken DT40 Tdp1-/-;hTDP1 cells + 20 nM CPT, ATP luminescence, 48 h. hit rate 12% among 420,000; note: potency is the fitted concentration of half-maximal effect; % is set by controls: 0 for no effect and ±100 for the full control effect; nearly all actives have a fitted effect of over 55% in size
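Cell growth measured by CellTiter-Glo luminescence after a minimum 48 h, 37 C compound exposure with 20 nM CPT in Tdp1-knockout DT40 cells stably expressing hTDP1, seeded 400/well; qHTS titration format.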
MCF10A rerep – induces DNA re-replication in MCF 10a normal breast cells; MCF 10A DNA re-replication, Hoechst nuclear intensity, 48 h; Potency, µM (doses to about 46.1 µM), without a hit: top-dose activity, positive = re-replication, actives largely listed as activators; hit rate 2.9% among 350,000; AID 624296; note: potency is the fitted concentration of half-maximal effect; % of control where 0% means no effect; nearly all actives have a fitted effect of over 50% in size
TDP1 cell noCPT – qHTS for Inhibitors of human tyrosyl-DNA phosphodiesterase 1 (TDP1): qHTS in cells in absence of CPT. Potency, µM (series often up to 46.2 µM), for the others: top-dose activity change, negative = growth inhibition, hits mostly inhibitors. AID 686978, 2013. hit rate 15% among 420,000. DT40 Tdp1-/- hTDP1 cells, no CPT, ATP luminescence, 48 h; note: potency is the fitted concentration of half-maximal effect; % is set by controls: 0 for no effect and ±100 for the full control effect; nearly all actives have a fitted effect of over 55% in size
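Growth of hTDP1-complemented DT40 Tdp1-knockout cells is measured by ATP luminescence after at least 48 hr compound exposure at 37 °C, with DMSO substituting for the 20 nM CPT used in the parallel screen.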
An asterisk follows results filed as active; ? = inconclusive; . = no result shown. Unless noted, calls come from the whole dose curve; as a rule, active = well fitted curve in the direction sought with a large enough effect; inconclusive = small, poorly fitted or top-dose-only effect, or another doubt; inactive = no such curve, though single readings can be large; an effect the other way counts as inactive or inconclusive.

SMILES	SW480 rereplic	IL1B secr inh	Chronic BCR inh	TDP1 cell CPT	MCF10A rerep	TDP1 cell noCPT
O=C(CN(c1ccccc1)S(=O)(=O)c1ccc(F)cc1)NCc1cccs1	-2.5%	9.4	?	-20.0%	-2.0%	-15.5%
O=C(Nc1csc([N+](=O)[O-])c1)Nc1ccccc1Cl	12.5%	-98.1*	-16.0%	20.6µM*	11.6µM*	23.1µM*
O=C(NCC1COc2ccccc2O1)c1ccccc1 (stereo not given)	-2.4%	-9.7	1.3%	-20.7%	0.3%	-5.1%
CCN(CC(=O)Nc1ccc(NC(C)=O)cc1)C(=O)C1(c2ccc(Cl)cc2)CCC1	.	10.8	.	4.4%	.	?
Cn1cccc1C(=O)N1CCC2(CCN(C(=O)Nc3cccc(F)c3)CC2)CC1	.	.	.	23.1µM*	.	?
CCN(CC(=O)Nc1ccccc1C(F)(F)F)C(=O)c1ccccc1OCc1ccc(F)cc1	-3.3%	-18.0	.	16.4µM*	3.2%	20.6µM*
CS(=O)(=O)c1ccc(C(=O)OCC(=O)NC23CC4CC(CC(C4)C2)C3)cc1[N+](=O)[O-]	?	-106.7*	6.6%	?	4.11µM*	?
O=C1NC[C@H](Cc2ccc(O)cc2)N(C[C@@H]2CCCN2C[C@H](Cc2ccccc2)N2C[C@H](Cc3ccccc3)N(CC3CCCCCC3)C(=O)C2=O)C1=O	.	-17.4	.	?	.	?
CCc1ccc2c(c1)C(c1ccc(N3CCOCC3)cc1)=NNC(c1ccncc1)=N2	?	-2.8	0.3%	-14.9%	16.0%	-2.1%
COc1cc(NC(=O)c2c(OC)cccc2OC)ccc1NC(=O)c1cc2ccccc2o1	-1.6%	-27.9	?	10.3µM*	8.8%	?
Brc1ccc(-c2nn3c(-c4ccco4)nnc3s2)o1	-6.0%	?	-0.1%	-25.3%	0.1%	-20.7%
O=C1NC[C@@H](CCCCN2C[C@H](Cc3ccc(O)cc3)N(CCc3ccc(O)cc3)C(=O)C2=O)N(CCc2ccc(O)cc2)C1=O	.	-3.3	.	3.3%	.	-7.7%
COc1ccc(/C=C/c2ccc3ccccc3[n+]2C)c(OC)c1OC	.	.	.	1.41µM*	.	1.12µM*
Cc1cc(C)n(C(C)CC(=O)Nc2cccc(C(F)(F)F)c2)n1 (stereo not given)	.	.	.	-25.8%	.	?
Nc1nc(-c2cc(O)ccc2[N+](=O)[O-])cc(-c2ccccc2)c1[N+](=O)[O-]	23.1µM*	2.4	14.8%	7.31µM*	1.84µM*	8.2µM*
Cc1cc(NC(=O)CN2CCOCC2)n(-c2nc3ccccc3s2)n1	9.9%	-8.4	.	14.6µM*	14.6µM*	20.6µM*
CC(=O)Nc1ccc(S(=O)(=O)N2CCCC2)cc1	-9.5%	-5.3	0.2%	?	-1.2%	-20.5%
COCc1cc(CN2CCCC2)c(O)c2ncccc12	-0.7%	100.7	?	0.651µM*	7.3%	0.82µM*
Cc1cc(Br)cn2c(Cc3ccsc3)c(-c3ccccc3)nc12	.	16.0	.	?	.	?
COc1cc(NC(=O)[C@@H](NC(=O)N2CCn3c2nc2ccccc23)C(C)C)cc(OC)c1	-32.7%	?	?	?	18.0%	-12.8%
CCc1ccccc1NC(=O)CN(C)C(=O)Cn1ncc(Cl)c(Cl)c1=O	6.51µM*	-107.7*	?	5.8µM*	5.8µM*	6.51µM*
CCOC(=O)c1ccc2nc(C(F)(F)F)[nH]c(=O)c2c1	-2.8%	0.0	3.5%	16.4µM*	15.7%	7.31µM*
CCOC(=O)c1ccc(NC(=S)N(CCCN2CCCCC2)Cc2ccco2)cc1	-2.6%	-52.7*	-4.3%	-9.5%	-0.5%	?
O=C(O)/C=C(/c1ccccc1)C(F)(F)F	-17.5%	7.2	.	-5.1%	-1.9%	10.1%
COc1ccc(-c2cn(-c3ccccc3)c3[n+]2CCS3)cc1	-6.7%	-10.9	-6.1%	2.31µM*	20.0%	2.31µM*
SMILES	SW480 rereplic	IL1B secr inh	Chronic BCR inh	TDP1 cell CPT	MCF10A rerep	TDP1 cell noCPT
COc1cc([N+](=O)[O-])ccc1-c1ccc(/C=N\n2cnnc2)o1	2.8%	-13.2	4.3%	1.64µM*	-5.2%	1.84µM*
Cc1ccc(N(CC(=O)NCC2CCCO2)C(=O)CCC(=O)Nc2nccs2)cc1 (stereo not given)	2.4%	12.4	?	6.0%	0.3%	0.9%
Cc1ccc(NC(=O)c2cc3c([nH]c2=O)CC(C)(C)CC3=O)cc1	.	.	.	?	.	-24.0%
Cc1ccc(CNC(=O)N2CCN(S(=O)(=O)c3ccccc3)CC2)cc1	-4.6%	-7.9	9.5%	7.1%	?	-7.5%
CC[C@]12c3[nH]c4ccc(OC)cc4c3CCN1C(=O)C(CC(=O)NC(C)(C)C)C[C@@H]2C(=O)N1CCN(C(=O)c2ccco2)CC1 (stereo not given in full)	7.7%	-0.2	-0.8%	-3.2%	-9.6%	-12.6%
O=C1c2ccc([N+](=O)[O-])cc2NC(c2ccco2)N1/N=C/c1ccco1 (stereo not given)	-7.1%	-20.6	?	-26.4%	3.6%	18.4µM*
O=C(Nc1cccc(-c2cscn2)c1)C1CCN(Cc2ccccn2)CC1	0.1%	0.2	-4.7%	?	-0.9%	?
CC(=O)c1ccc(NS(=O)(=O)c2cccc3cccnc23)cc1	.	3.5	.	?	.	?
O=C(CN1C(=O)/C(=C\c2cccc(Br)c2)Oc2ccccc21)NCCCN1CCOCC1	14.6µM*	-51.8*	?	?	2.91µM*	18.4µM*
CCCNC(=O)C1(C)CCCN(Cc2cc(-c3ccccc3)n(C)n2)C1 (stereo not given)	.	-24.6	.	16.4µM*	.	?
CCOC(=O)C(=CNNc1cccc(Cl)c1)C(=O)OCC	0.2%	-18.0	?	11.6µM*	?	20.6µM*
CCOC(=O)c1c(-c2ccc(C)o2)csc1NC(=O)CSc1nnc(C)s1	-9.7%	-16.1	2.6%	?	18.3%	?
Cc1nc(-c2ccc(NC(=O)c3ccco3)cc2)cs1	-3.2%	-10.9	?	13µM*	-5.0%	?
Cc1nc2cc(C(=O)OCC(=O)NC34CC5CC(CC(C5)C3)C4)ccc2n1-c1ccccc1	-2.6%	-65.9*	9.0%	5.8%	4.8%	?
O=C(c1cc(-c2ccc(Br)cc2)n[nH]1)N1CCN(S(=O)(=O)c2ccc(Br)s2)CC1	.	.	.	20.6µM*	.	23.1µM*
Cc1ccc(CSCc2ccc(C(=O)NCCC(C)C)o2)cc1	5.6%	-66.1*	-2.0%	-23.7%	?	?
Cc1cc(-c2ccc(/C=N/n3cnnc3)o2)c(C)c([N+](=O)[O-])c1	-12.3%	-70.5*	-1.7%	-29.0%	0.7%	-13.1%
Cc1ccc(-c2c[n+](Cc3ccc(Cl)c(Cl)c3)c3n2CCC3)cc1	60.4%	-79.0*	?	0.581µM*	?	0.517µM*
O=C1CCN(CCc2ccccc2)CCN1[C@H](CO)c1ccccc1	-1.6%	11.9	-16.5%	-23.2%	-1.8%	-15.0%
